Measured values as given in PubChem BioAssay AID2284371 (EPA ToxCast).
Results filed as inconclusive are left out. The source made the active and inactive calls. How the source made its calls: active means hit-call score of the fitted dose curve at least 0.9, where 1 is the maximum; inconclusive means response in the unintended direction; inactive means score below 0.9.

Assay: ATG_M_61_EcoTox2: Attagene TRANS-FACTORIAL EcoTox-2 HepG2 Assay for M61 Transcription Factor (Internal Marker)
Experimental: ATG_EcoTox2 is a cell-based, multiplexed assay created by modifying the existing Attagene TRANS-FACTORIAL system to include a panel of nuclear receptors from some or all the following species: human (Homo sapiens), african clawed frog (Xenopus laevis), rainbow trout (Oncorhynchus mykiss), japanese medaka (Oryzias latipes), and zebrafish (Danio rerio). The ECOTOX2-FACTORIAL format uses HepG2, a human liver cell line, with measurements taken at 24 hours after chemical dosing in a 24-well plate. ATG_M_61_EcoTox2 is one of 29 assay components calculated in the ATG_EcoTox2 assay. It is designed to make measurements of mRNA induction, a form of inducible reporter, as detected with fluorescence intensity signals by Reverse transcription polymerase chain reaction (RT-PCR) and Capillary electrophoresis technology.The assay endpoint ATG_M_61_EcoTox2 was analyzed in the positive analysis fitting direction relative to DMSO as the negative control and baseline of activity. Using a type of inducible reporter, measures of mRNA for gain-of-signal activity can be used to understand the background control at the transcription factor-level as they relate to the gene. Furthermore, this assay endpoint can be referred to as a secondary readout, because this assay has produced multiple assay endpoints where this one serves a background control function. To generalize the intended target to other relatable targets, this assay endpoint is annotated to the background measurement intended target family, where the subfamily is internal marker.
Human liver HepG2 cells are transiently transfected with multiple reporter transcription units (MRTUs) in 6-well plates using FuGene 6 reagent (Roche; 3 ml FuGene/1 mg DNA). The MRTU constructs are regulated by a cis-regulating element (promoter). Each RTU expresses a GAL4-UAS that regulates the transcription of a nearby target reporter gene sequence. A major difference between the CIS and TRANS system is that in CIS activities of endogenous TFs are measured, whereas the TRANS assay evaluates changes in activities of exogenous, chimeric NR-Gal4 proteins. […] At the end of 24 hour incubation, total RNA was isolated using TriZol reagent (Invitrogen). The isolated RNA is then reverse-transcribed using oligo(dT) primer and Mo-MLV reverse transcriptase (Invitrogen) with DNAse I (Ambion) treatment for 30 min. The one-tenth of the produced cDNA was amplified by PCR using Taq DNA polymerase (Invitrogen) and two reporter sequence-specific primers. The PCR products were fluorescently labeled by primer extension with 6-arboxyfluorescein (6-FAM) 5'-labeled reporter sequence-specific primer (2 min at 95 C, 20 s at 68 C and 10 min at 72 C) and these products were digested with 5U of HpaI (New England Biolabs) for 2h at 37 C. The fragments were purified using Qiaquick PCR columns (Qiagen), analyzed on an ABI 3130xL genetic analyzer (Applied Biosystems) with peak positions identified by using a set of X-rhodamine (ROX)-labeled MapMarker1000 molecular weight standards (BioVentures). The raw capillary electrophoresis data was processed using Attagraph software (Attagene).

Structure (SMILES)	outcome
Cc1nc(-c2ccc(C(F)(F)F)cc2)sc1C(=O)NCc1ccc(OC(C)(C)C(=O)O)cc1	inactive
CC(C)(Oc1ccc(Cl)cc1)C(=O)O	inactive
CC(c1cc2ccccc2s1)N(O)C(N)=O (stereo unspecified)	inactive
CC(C)(Oc1ccc(CCNC(=O)c2ccc(Cl)cc2)cc1)C(=O)O	inactive
CC(C)OC(=O)C(C)(C)Oc1ccc(C(=O)c2ccc(Cl)cc2)cc1	inactive
C=C(c1ccc(C(=O)O)cc1)c1cc2c(cc1C)C(C)(C)CCC2(C)C	inactive
CC(C)(Oc1ccc(C2CC2(Cl)Cl)cc1)C(=O)O (stereo unspecified)	inactive
Cc1c(C)c2c(c(C)c1O)CCC(C)(COc1ccc(CC3SC(=O)NC3=O)cc1)O2 (stereo unspecified)	inactive
Cc1cccc(Nc2cc(Cl)nc(SCC(=O)O)n2)c1C	inactive
CN(CCOc1ccc(CC2SC(=O)NC2=O)cc1)c1ccccn1 (stereo unspecified)	inactive
C[C@]12C=CC(=O)C=C1CC[C@@H]1[C@@H]2C(=O)C[C@@]2(C)[C@H]1CC[C@]2(O)C(=O)CO	inactive
